Source: PubChem (several laboratories)
Shown are actives, neighbours in structure and some others; about 2.9% of the full set was active somewhere.
ABHD5 PLIN5 PPI: ABHD5-PLIN5 interaction inhibitors, primary screen, cell lysate, split luciferase complementation, luminescence; Split G. princeps luciferase complementation, 4 h; Perilipin-5 (Homo sapiens) + 1-acylglycerol-3-phosphate O-acyltransferase ABHD5 (Homo …; inhibition, % at 4 µM; hit rate 0.78% among 360,000;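 active means inhibition above the mean inhibition across every tested compound plus 3 SD, cut at about 22% in these data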;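 further: 0% = DMSO only wells and the 100% control is not disclosed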
Rtt109 Vps75: inhibitors of C. albicans Rtt109/Vps75 HAT, primary screen, biochemical, ThioGlo CoA-SH fluorescence, plate reader | Histone acetyltransferase RTT109 (Candida albicans (strain SC5314 / ATCC MYA-2876)), … | purified Rtt109/Vps75, 4 h | inhibition, % at 34.9 µM | hit rate 0.16% among 330,000;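 active means inhibition of at least 50% in every replicate; inconclusive means best replicate reaches 50% inhibition but some replicates fall short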
Myeloid diff MLP: induction of myeloid progenitor differentiation, primary screen, cell-based, flow cytometry, MLPCN library | calls only at 10 µM | ER-HoxA9 myeloid progenitors, lysozyme-GFP differentiation | hit rate 1% among 360,000;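 active means normalized GFP-positive differentiation at or above the plate's own cutoff, the solvent-only control mean plus 3 SD; inconclusive means no clear call, values can overlap the other calls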;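 further: cells exposed to compound for four days before flow analysis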
DAGLB inh: DAGLB lipase inhibitors, primary screen, biochemical, fluorescence, HTS; inhibition, % at 5.17 µM; HEK293T DAGLB membrane lysate, EnzChek fluorogenic substrate; hit rate 0.059% among 340,000; in the data active means inhibition above about 34%;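 further: 0% = enzyme with vehicle and 100% = wells lacking enzyme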
Cardio protect: cardioprotection against H2O2-induced cell death, primary screen, uHTS, H9c2 cells, ATPLite luminescence. H9c2 cardiomyocytes, H2O2 injury protection, 2 h. hit rate 0.63% among 360,000. protection from H2O2 cell death, % at 20 µM;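 active means compounds giving at least 50% protection of heart cells from peroxide-induced death in the single-dose screen, raw or plate-pattern-corrected value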;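 further: 0% = DMSO wells with peroxide and 100% = DMSO wells without peroxide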
sPLA2-III inh: human group III sPLA2 inhibitors, primary screen, biochemical, QFRET, BODIPY PC-A2 liposome substrate; Group 3 secretory phospholipase A2 (Homo sapiens), Q9NZ20; QFRET BODIPY PC-A2 liposome hydrolysis, fluorescence; inhibition, % at 12.2 µM; hit rate 0.56% among 370,000; AID 743126, 2013;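 active means inhibition above mean plus 3 SD of compounds lying within the high and low control bounds, cut at about 19% in these data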;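 further: 0% = median of test compound wells and 100% = no enzyme DMSO wells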
Target sequence (Q9NZ20 whole entry, looked up): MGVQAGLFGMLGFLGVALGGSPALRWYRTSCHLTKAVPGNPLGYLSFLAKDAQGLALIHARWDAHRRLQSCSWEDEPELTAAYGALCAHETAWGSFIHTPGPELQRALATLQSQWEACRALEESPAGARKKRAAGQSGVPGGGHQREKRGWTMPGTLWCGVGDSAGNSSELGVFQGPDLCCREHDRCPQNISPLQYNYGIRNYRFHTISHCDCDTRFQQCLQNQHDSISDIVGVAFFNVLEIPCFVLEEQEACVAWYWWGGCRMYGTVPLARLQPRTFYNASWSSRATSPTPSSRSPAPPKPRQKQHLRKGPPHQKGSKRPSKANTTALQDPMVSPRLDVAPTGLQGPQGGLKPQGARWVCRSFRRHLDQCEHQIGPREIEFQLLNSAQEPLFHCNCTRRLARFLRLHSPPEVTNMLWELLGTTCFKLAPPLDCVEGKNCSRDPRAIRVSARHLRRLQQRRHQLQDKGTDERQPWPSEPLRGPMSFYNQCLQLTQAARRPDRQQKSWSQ
Myeloid diff CP1: inducers of myeloid progenitor differentiation, confirmation, cell-based, GFP/Mac1 flow cytometry, cherry pick 01 | calls only | AID 651706, 2012 | ER-HoxA9 myeloid progenitors, GFP/Mac1 double-positive flow | shares compounds with Myeloid diff MLP | hit rate 2% among 2,300;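 active means share of green or green-and-red cells above 9 and 9% in run 1 or 4 and 3% in run 2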
GFP autofluor: compound fluorescence in myeloid differentiation counter-screen | ER-HoxA9 myeloid progenitors, no estrogen, GFP autofluorescence flow cytometry; vehicle wells 0%, positive control 100% | fluorescence response, % (test concentration not listed) | hit rate 7.4% among 2,300 | shares compounds with Myeloid diff MLP | AID 651707;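 active means over 5% cells positive for green fluorescent reporter, or over 2% positive for both it and APC stain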;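 further: range taken on the double positive population between DMSO and positive control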
Starred values were filed as active, the others as inactive; i = inactive; ? = inconclusive; . = no result given; + = active, no number.

SMILES	ABHD5 PLIN5 PPI	Rtt109 Vps75	Myeloid diff MLP	DAGLB inh	Cardio protect	sPLA2-III inh	Myeloid diff CP1	GFP autofluor
COc1cc(/C=N/NC(=O)c2c(-c3c(Cl)cccc3Cl)noc2C)ccc1OCC(N)=O	-1	4	i	1	23	3	.	.
Cc1nn(-c2ccccc2)c2[nH]c(=O)c(CNCc3ccc4c(c3)OCO4)cc12	5	2	i	0	1	-7	.	.
O=C(CSc1nnc(-c2cccnc2)n1-c1ccccc1)Nc1ccc(OCc2ccccc2)cc1	.	.	.	.	.	-32	.	.
CC(C)C/C(O)=C/c1nc2cc(Cl)ccc2oc1=O	-2	-18	i	1	-7	-12	i	1
CC(C)(C)c1ccc(S(=O)(=O)NCCOCC(F)(F)C(F)F)cc1	7	13	+	-6	-10	-19	i	0
COc1ccccc1C1N(c2ccc(Cl)cc2)C(=O)C2CCCN21 (stereo unspecified)	3	9	+	-2	-2	3	+	0
COC(=O)C(C)(C)c1cccnc1C#N	8	-29	i	1	37	6	i	0
CC(NC(=O)Nc1ccccc1)C(c1cccs1)N1CCOCC1 (stereo unspecified)	2	-6	i	0	4	0	.	.
O=C(CCS(=O)(=O)c1ccc(Cl)cc1)Nc1nnc(-c2ccco2)o1	0	6	+	-2	9	12	i	0
COC(=O)CSc1nnc(-c2ccccn2)n1Cc1ccco1	1	2	i	-1	2	2	.	.
Cc1[nH]c2ccccc2c1C(=O)CN1C(=O)NC2(CC(C)CC(C)(C)C2)C1=O (stereo unspecified)	2	-3	i	2	-3	-24	.	.
COc1ccc(-n2c(O)c(/C=N/NS(=O)(=O)c3ccc(C)c([N+](=O)[O-])c3)c3ccccc3c2=O)cc1OC	0	3	i	-6	4	11	.	.
N#CCCN(C(=O)COC(=O)CCc1c[nH]c2ccccc12)c1ccc(F)cc1	2	0	i	0	2	-69	.	.
C[C@H](O)C#Cc1cnc2c(c1)C(=O)N([C@H](C)CO)C[C@@H](C)[C@H](CN(C)C(=O)Nc1ccc(C(F)(F)F)cc1)O2	-6	.	i	-1	-8	2	i	0
C[C@H](NS(=O)(=O)c1ccc(F)cc1)C(=O)OCC(=O)c1c(N)n(C)c(=O)n(C)c1=O	10	5	i	-1	9	-4	.	.
CCC(C)(C)NC(=O)CN(Cc1cccs1)C(=O)CNS(=O)(=O)c1ccc(C)cc1	-4	6	i	-1	1	8	.	.
CCN1CCN(c2ccc(S(=O)(=O)N3CCCCC3)cc2NC(=O)c2ccc([N+](=O)[O-])o2)CC1	-7	10	i	1	-9	-9	i	0
COc1ccnc(Oc2ccc(F)cc2)c1C(=O)N/C=N/OCc1ccc(F)cc1Cl	-5	13	i	-3	28	1	.	.
Cc1ccc(-c2cnc3c(c2)C(=O)N([C@H](C)CO)C[C@H](C)[C@@H](CN(C)Cc2ccccc2F)O3)cc1	-2	.	i	-4	-7	2	.	.
Cc1ccc(S(=O)(=O)CCC(=O)Nc2ccccc2Br)cc1	-7	6	i	-3	4	1	.	.
COc1ccc(N2CCN(C(=O)c3ccc(Cl)c(S(=O)(=O)N4CCCC4)c3)CC2)cc1	4	.	i	0	-5	-1	.	.
O=C(Nc1ccc(N2CCCCCC2)cc1)c1ccccc1Cl	-7	14	i	0	2	16	.	.
CCN(CC)CCNC(=O)c1cn(C)c2ccc(S(=O)(=O)N(C)C3CCCCC3)cc2c1=O	8	-10	i	5	7	-3	i	0
CC(=O)Nc1cc(-c2ccccc2Cl)cn2c(-c3ccc(S(C)(=O)=O)cc3)cnc12	3	.	+	.	4	2	i	0
CCn1nc(C(=O)OCC(=O)Nc2nc(-c3ccc(OC)cc3)cs2)c2ccccc2c1=O	0	10	+	-11	10	7	i	0
SMILES	ABHD5 PLIN5 PPI	Rtt109 Vps75	Myeloid diff MLP	DAGLB inh	Cardio protect	sPLA2-III inh	Myeloid diff CP1	GFP autofluor
Cc1cc(N2CCN(c3nc4ccccc4s3)CC2)n2ncnc2n1	10	3	i	1	-17	1	i	1
S=c1[nH]nc(COc2ccc(Cl)cc2)n1-c1ccc(Cl)cc1	-1	-17	i	3	2	2	.	.
COc1ccc(/C=C/C(=O)c2ccc([N+](=O)[O-])o2)cc1	18	-15	?	1	-1	6	.	.
CCOc1ccccc1CN(Cc1ccco1)S(=O)(=O)c1ccc(-n2cnnn2)c(OC)c1	4	-3	+	-4	12	-25	i	0
Oc1[nH]c2ccccc2c1C=Nc1ccccc1	-3	-2	i	2	-5	-9	i	0
Cc1ccc(-n2c(SCC(=O)NCCN3C(=O)CSC3=O)nnc2-c2ccccc2)cc1C	-3	18	i	1	0	-44	.	.
CN1CCN(C(N)=NC(=O)c2ccccc2)CC1	3	1	i	-1	14	0	.	.
COc1cc(OC)nc(Oc2ccccc2C(=O)Oc2ccccc2Cl)n1	-3	.	i	-11	-5	-13	.	.
COc1ccc(/C=C\C(=O)NCC(=O)N/N=C/c2ccc(O)cc2O)cc1	5	9	i	1	47	-25	.	.
COc1ccccc1-c1cc(NC=O)c2ncc(-c3cccc(C(F)(F)F)c3)n2c1	9	.	i	.	-10	7	.	.
Cc1ccc(S(=O)(=O)N2CCCCC2CCNC(=O)C(=O)NCc2cccnc2)cc1 (stereo unspecified)	4	-4	+	3	2	2	i	0
COc1ccc(Cl)cc1NC(=O)C1CSC(c2ccncc2)=N1 (stereo unspecified)	-2	10	+	-5	-7	-5	i	0
Cc1cc(Nc2ccccc2)nc(NCc2ccccc2)n1	6	-1	i	1	-18	-20	.	.
CN(C)c1ccc(C(=O)/C=C/c2ccco2)cc1	20	2	i	1	-23	-1	.	.
